The text below walks through data of PubChem BioAssay AID1030 (National Center for Advancing Translational Sciences (NCATS), 2008).

Among all 220,000 compounds or so, about 16,000 (7.3%) were called active. Entries that show only a call come without a potency. About 25% were inconclusive and are not listed. Calls come from the whole dose curve; as a rule, active = well fitted inhibition curve with a large enough effect (not every such curve was filed as active); inconclusive = small, poorly fitted or top-dose-only effect, or another doubt; inactive = no such curve, though single readings can be large or run the other way. Only a selection was taken, and actives are over-represented in it overall. Peptide text beside a SMILES is read from it. * marks the point of attachment. OPac = O=C(CO*)c1ccccc1; Bz = O=C(c1ccccc1)*
Potency is the fitted concentration of half-maximal effect.

In this test the target is Aldehyde dehydrogenase 1A1 (Homo sapiens) (UniProt P00352). The experiment in a line: qHTS Assay for Inhibitors of Aldehyde Dehydrogenase 1 (ALDH1A1). The following applies: Purified ALDH1A1, NADH fluorescence, propionaldehyde substrate; series mostly up to 75.3 µM. A general note: In qHTS, concentration-response curves come from the screen itself.
Aldehyde dehydrogenase 1A1 (Homo sapiens), sequence (P00352 whole entry, looked up): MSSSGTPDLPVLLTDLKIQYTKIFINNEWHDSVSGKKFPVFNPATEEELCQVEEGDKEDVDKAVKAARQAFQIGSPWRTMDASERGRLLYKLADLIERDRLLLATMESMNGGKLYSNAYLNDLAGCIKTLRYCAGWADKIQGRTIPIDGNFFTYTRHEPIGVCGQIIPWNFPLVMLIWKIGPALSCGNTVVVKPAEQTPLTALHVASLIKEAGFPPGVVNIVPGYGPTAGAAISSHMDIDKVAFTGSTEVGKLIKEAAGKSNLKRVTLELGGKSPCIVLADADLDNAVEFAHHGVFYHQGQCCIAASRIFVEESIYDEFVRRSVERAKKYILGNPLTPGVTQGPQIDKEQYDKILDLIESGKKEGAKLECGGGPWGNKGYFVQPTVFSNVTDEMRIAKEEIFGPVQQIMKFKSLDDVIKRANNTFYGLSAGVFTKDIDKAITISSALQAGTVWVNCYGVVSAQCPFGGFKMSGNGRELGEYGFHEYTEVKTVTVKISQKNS
As for `CCCC(=O)OCC(=O)Nc1cc(Cl)ccc1[N+](=O)[O-]`, the Potency result is “inactive”. For `Cc1cn(C)c(=O)n(C)c1=O`, the Potency result is “inactive”. On to `N#C/C=C(/c1ccc(F)cc1)N1CCOCC1`, for which the Potency entry is “inactive”. Turning to `Cc1c(C(=O)N/N=C/c2ccccc2)[nH]c2c([N+](=O)[O-])cccc12`, the Potency result is “inactive”. For the molecule `O=C(/C=C/c1ccc2c(c1)OCCO2)c1ccc(O)cc1`, the Potency result is “inactive”. As for `CCOC(=O)C1(Cc2ccccc2C(F)(F)F)CCN(C(=O)c2cc(C)n(C)n2)CC1`, the Potency result is “inactive”. For `Cc1ccccc1OCCOc1ccc([N+](=O)[O-])cc1/C=N/n1cnnc1`, the Potency entry was “inactive”. On to `COc1ccc(/C=C/C(=O)c2ccc(NS(=O)(=O)c3ccc(C)cc3)cc2)cc1O`, for which the Potency entry was “inactive”. `CCOC(=O)c1cnc2c(c(C)nn2CC)c1Cl`: the Potency result is “inactive”. `CN1CCN(S(=O)(=O)c2ccc(N3CCN(S(=O)(=O)c4cccs4)CC3)nc2)CC1`: the Potency entry is “inactive”. The same measure, in the same setting: to `COC(=O)C(C(=O)Nc1cccc(Cl)c1C)C1CCCC1` (centres undefined) belongs “inactive”; to `Cc1cc(C(=O)Nc2ccccc2N2CCOCC2)c2ccccc2n1`, “inactive”. In the case of `O=C(CCSc1ccccc1)N1CCN(c2ccccc2F)CC1`, the Potency entry was “inactive”. Still for that read-out and setting: to `CCC(=O)/C(=C(/O)c1ccccc1)c1nc2ccccc2[nH]1` belongs “inactive”; to `Cc1cc(C)c(C#N)c(SCC(=O)Nc2ccccc2)n1`, “inactive”. As for `Nc1nc(SCC(=O)N2CCN(S(=O)(=O)c3ccc(Cl)cc3)CC2)n[nH]1`, the Potency result is “inactive”. Same read-out and setting: to `O=C(C1CCCO1)N1CCN(C(=S)NC2CC2)CC1` (centres undefined) belongs “inactive”; to `Cc1cc2nc3c(=O)n(Cc4ccccc4)c(=O)[nH]c3nc2cc1N`, 12.6 µM (active). Still for that read-out and setting: to `N#Cc1c(C(F)(F)F)cc(-c2ccc(Cl)cc2)nc1SCC(=O)O` belongs “inactive”; to `CCOC(=O)c1sc(NC(=O)CSc2nc3c(c(=O)n2-c2ccccc2)SCC3)c(C(=O)OCC)c1C`, “inactive”. On to `CCn1c(C(C)C)n[nH]c1=S`, for which the Potency result is “inactive”.

Consider `O=C(Nc1nnc(SCc2ccc(Cl)cc2Cl)s1)C1COc2ccccc2O1` (centres undefined), for which the Potency entry is “inactive”. As for `Cc1cc(Cl)ccc1OCCCC(=O)NCc1ccccn1`, the Potency result is “inactive”. Take `O=C(CCN1CCN(C/C=C/c2ccccc2)CC1)Nc1cccc(F)c1`: the Potency entry was “inactive”.

Consider `CC(=O)N1CCN(CCN=CC2=C(O)CC(C)(C)CC2=O)CC1`, for which the Potency entry was “inactive”. `CSc1ncccc1C(=O)N1CCCC(CCC(=O)NCc2ccccc2F)C1` (centres undefined): the Potency entry was “inactive”.

On to `CCCCCCCCC(=O)NCCOc1ccccc1`, for which the Potency result was “inactive”. As to `Cc1cc(C)nc(N/N=C/c2c(C)oc3ccccc23)n1`, the Potency entry was “inactive”. As to `Cc1nc2ccccc2n1CC(=O)N/N=C/c1cccnc1`, the Potency entry was “inactive”. `Cc1cc(-c2ccc(/C=N/n3cnnc3)o2)c([N+](=O)[O-])cc1C`: the Potency is 10 µM (active). Consider `CCCS(=O)(=O)N1CCC(CCOc2ccccc2)(C(=O)OCC)CC1`, for which the Potency result is “inactive”. On the same count and under the same terms, to `COC(=O)c1ccc(OCC(O)CN(CCO)CC(O)Cn2ccc3ccccc32)cc1` (centres undefined) belongs “inactive”.

Regarding `COCCNC(=O)CCCn1c(=O)c2ccccc2n(Cc2cccc([N+](=O)[O-])c2)c1=O`, the Potency entry was “inactive”.

As to `COc1ccccc1-c1noc(CSc2nc(C)cc(=O)[nH]2)n1`, the Potency entry is “inactive”. On to `Cc1ccccc1CCN(CC(=O)NC1CCCCC1)C(=O)c1csnn1`, for which the Potency result is “inactive”. For the molecule `O=C(CCCn1c(=O)c2sccc2n(CC(=O)NCC2CCCO2)c1=O)NCc1ccco1` (centres undefined), the Potency result is “inactive”.

Turning to `Cc1nn(CC2CC2)c(=O)n1N(C)c1ncc(C(F)(F)F)cc1Cl`, the Potency entry is “inactive”. `CN1CCNC(=O)C1CC(=O)N1CC=C(c2ccc(F)cc2)CC1` (centres undefined): the Potency result was “inactive”. In the case of `COc1cc(OC)cc(-c2nnc(N(C)C(=O)c3ccncc3)s2)c1`, the Potency result is “inactive”. Same read-out and setting: next, `CC1CCCN(CC(O)COCc2ccccc2)C1` (centres undefined): “inactive”. For `COc1cc(OC)c(C(=O)OCC(=O)N2CC(=O)Nc3ccccc32)cc1OC`, the Potency result is “inactive”. For the molecule `COc1ccc(CN(Cc2ccc(OC)cc2)C(=O)c2cccs2)cc1`, the Potency is 8.91 µM (active). Same read-out and setting: next, `CC1CC(=O)Nc2ccccc2N1S(=O)(=O)c1cccs1` (centres undefined): “inactive”; `COc1ccc(OCCCC(=O)NCCc2ccccc2)cc1`: “inactive”; `Cc1c(Br)c([N+](=O)[O-])nn1CC(=O)Nc1sc2c(c1C(=O)OC(C)C)CCC(C)C2` (centres undefined): “inactive”. As for `COc1ccc(Cn2c(=O)cc(C)[nH]c2=S)cc1`, the Potency result is “inactive”.

Consider `COc1c(C)cc(C(=O)C2CCCN(S(=O)(=O)c3c(C)noc3C)C2)cc1C` (centres undefined), for which the Potency result was “inactive”. As to `CC1(CCC(=O)OC2CCCCC2)OCCO1`, the activity, negative = inhibition is -6.23% [at 13.5 µM] (inactive).

With `Cc1ccc(N2C(=O)CC(NCc3ccc4c(c3)OCO4)C2=O)cc1Cl` (centres undefined), the Potency is 22.4 µM (active).

Consider `COc1ccc(NC(=O)c2ccccc2[N+](=O)[O-])cc1OC`, for which the Potency result is “inactive”. The same measure, in the same setting: next, `CS(=O)(=O)c1ccc2nc(NC(=O)C3CCCCC3)sc2c1`: “inactive”; `CCNC(=O)COC(=O)CCNC(=O)c1cccc(C)c1`: “inactive”. In the case of `O=C(Nc1ccncc1)c1cc2ccccc2o1`, the Potency result was “inactive”. `Cc1cccc(C(=O)N2CCc3c([nH]c4ccccc34)C2CC(C)C)n1` (centres undefined): the Potency entry is “inactive”. On the same count and under the same terms, next, `CCc1ccc(NC(=O)CSc2nc3ccccc3c(=O)n2CCN2CCOCC2)cc1`: “inactive”; `O=C(Nn1cnnc1)c1ccc([N+](=O)[O-])cc1`: “inactive”; `CC1(C)C2CCC1(C)C(OC(=O)c1ccc(O)cc1)C2` (centres undefined): “inactive”.

In the case of `CCOC(=O)/C(C#N)=C\c1c(C)cc(C)c(COC(C)=O)c1C`, the Potency entry is “inactive”. With `COc1ccc(C=Nc2cccc3ncccc23)cc1`, the Potency was 17.8 µM (active). As to `O=C(/C=C\NCC(=O)c1ccccc1)c1ccccc1`, the Potency was 2.51 µM (active). With `O=C(COC(=O)CCc1nc2ccccc2c(=O)[nH]1)Nc1ccc(N2CCOCC2)cc1`, the Potency entry is “inactive”. `CC(C)(C)c1cc(CN2CCN(CCC#N)CC2)cc(C(C)(C)C)c1O`: the Potency was 7.08 µM (active). `O=C(CC1CCCCC1)NCc1ccc(F)cc1`: the Potency entry was “inactive”. With `Cc1cc(C)nc(/N=C2\NC(=O)CC(C(=O)O)N2c2ccc(Cl)cc2Cl)n1` (centres undefined), the Potency entry was “inactive”. In the case of `NS(=O)(=O)c1ccc(NC(=O)/C=C/c2ccccc2Cl)cc1`, the Potency entry was “inactive”. As for `O=C(c1cccnc1)N(c1cc2sc(=O)oc2c2ccccc12)S(=O)(=O)c1ccccc1`, the Potency was 10 µM (active). As for `O=C(CSc1ncn[nH]1)Nc1nsc(-c2ccccc2)n1`, the Potency result is “inactive”.

`Cc1noc(C)c1S(=O)(=O)Nc1cc(C(F)(F)F)ccc1N1CCOCC1`: the Potency result is “inactive”. `CNC(=S)N/N=C/c1ccc(N2CCOCC2)s1`: the Potency was 8.91 µM (active). As for `O=[N+]([O-])c1ccc(NCCCN2CCOCC2)c(Cl)c1`, the Potency entry is “inactive”. With `CCCn1c(SCC(=O)c2ccc3c(c2)OCCO3)nnc1C(C)C`, the Potency is 20 µM (active). On to `Cc1ccccc1NS(=O)(=O)CCCCC(Cl)(Cl)Cl`, for which the Potency result was “inactive”. In the case of `O=C(CNC(=O)c1ccccc1)NCC(=O)OCC(=O)c1ccccc1` (Bz-Gly-Gly-OPac), the Potency entry was “inactive”. As to `COC(=O)c1ccc(CN2CCC(CO)(Cc3ccc(OC)cc3)CC2)cc1`, the Potency entry is “inactive”. In the case of `C=CCN1C(=O)C(O)(CC(=O)c2ccc(Cl)cc2)c2ccccc21` (centres undefined), the Potency was 0.447 µM (active). On to `CCOc1ccc(-n2c(O)c(/C=N/Nc3nc(C)cc(C)n3)c3ccccc3c2=O)cc1`, for which the Potency is 5.01 µM (active).

On to `CCOc1ccc(-c2nnn(CC(=O)N3CCN(c4ccc(OC)cc4)CC3)n2)cc1OCC`, for which the Potency entry was “inactive”. On the same count and under the same terms, to `Cc1cccc(N2C(=O)C3C(c4ccccc4)OC4(C(=O)c5ccccc5C4=O)C3C2=O)c1` (centres undefined) belongs “inactive”; to `O=C1CN(C(=O)CN2C(=O)NC3(CCCCC3)C2=O)c2ccccc2N1`, 15.8 µM (active).

Consider `N#Cc1c(-c2ccc(F)cc2)nc(-c2ccccc2)[nH]c1=O`, for which the Potency result was “inactive”. On the same count and under the same terms, to `Cc1ccc(S(=O)(=O)NCC(=O)N(CC(=O)NC2CCCCC2)Cc2ccco2)cc1` belongs 17.8 µM (active). On to `Cc1c(Cl)cccc1NC(=O)Nc1ccc(C(=O)N2CCCC2)cc1`, for which the Potency was 20 µM (active).

For `CC(=C1C(=O)c2ccccc2C1=O)N1CCN(c2ccccn2)CC1`, the Potency was 12.6 µM (active). Regarding `CC(C)(C)NC(=O)CSC(=Nc1ccccc1F)NC#N`, the Potency is 1.26 µM (active). `O=C(NNC(=O)c1ccc(Cl)cc1Cl)c1cccs1`: the Potency result was “inactive”. In the case of `Cc1ccnc(NC(=O)CCC(=O)N(CC(=O)NCCc2ccccc2)Cc2cccs2)c1`, the Potency was 14.1 µM (active). Consider `CCOc1ccc(NC(=O)CSc2nc3c(c(=O)n2-c2ccccc2OC)SCC3)cc1`, for which the Potency was 17.8 µM (active). Regarding `CCOc1ccc2nc(NC(=O)CSc3nc4c(c(=O)n(C)c(=O)n4C)n3CC)sc2c1`, the Potency result was “inactive”. As for `O=C1C=C(c2ccccc2)CCC1`, the Potency entry is “inactive”.

Consider `COCCCNC(=S)N1CCCC(c2nc3cc(C)c(C)cc3[nH]2)C1` (centres undefined), for which the Potency result is “inactive”.

For `O=C(NC1CCN(Cc2ccccc2)CC1)c1cc(Br)c(Br)[nH]1`, the Potency entry was “inactive”.

For `CCOC(=O)/C(C#N)=C/c1ccc(OCC(=O)Nc2ccccc2)c(OC)c1`, the Potency entry was “inactive”. On to `O=C(CCC(=O)NNc1nc2ccccc2c2nc(-c3ccccc3)nn12)NCCCN1CCCC1=O`, for which the Potency entry is “inactive”. Still for that read-out and setting: to `O=C(CCCN1C(=O)C2C3C=CC(C3)C2C1=O)N1CCN(c2ccccc2)CC1` (centres undefined) belongs 12.6 µM (active). For the molecule `NS(=O)(=O)c1ccc(NC(=O)COC(=O)CCc2c[nH]c3ccccc23)cc1`, the Potency result was “inactive”. `CC(C)(C)C1CCc2c(sc3nc(SCC(N)=O)nc(N)c23)C1` (centres undefined): the Potency entry was “inactive”.

Consider `CCCCn1nc(C(=O)Nc2ccc(S(=O)(=O)Nc3ncccn3)cc2)c2ccccc2c1=O`, for which the Potency entry was “inactive”. Regarding `CCS(=O)(=O)C1=NSC2=NC(=O)/C(=C\c3cc(C)n(-c4cccc(OC)c4)c3C)C(=N)N21`, the Potency is 20 µM (active). Regarding `COC(=O)c1cc(C(=O)CSc2nc(C)cc(C)n2)ccc1O`, the Potency entry is “inactive”. For the molecule `CCCCN1C(=O)CCC(C(=O)O)C1c1ccc(OC)cc1` (centres undefined), the Potency result is “inactive”. Consider `C=C(C)Cn1c(SCC(=O)NCc2ccco2)nc2sc3c(c2c1=O)CCC3`, for which the Potency is 11.2 µM (active). The same measure, in the same setting: next, `COc1ccccc1-n1c(=S)[nH]c2c(sc(=S)n2-c2ccc(C)cc2C)c1=O`: 8.91 µM (active). On the same count and under the same terms, next, `CCOC(=O)c1sc(NC(=O)CSc2n[nH]c(CC)n2)nc1C`: “inactive”; `COc1ccc(NC(=O)c2cccc(NC(=O)c3ccco3)c2)c(OC)c1`: “inactive”. `O=C(O)CCC(=O)N(Cc1cccs1)Cc1cccs1`: the Potency result is “inactive”. Same read-out and setting: to `CCCCC(=O)NNC(=S)NC(=O)C(c1ccccc1)c1ccccc1` belongs “inactive”. On the same count and under the same terms, next, `CCC(C)Sc1nc2c(c(=O)[nH]c(=O)n2C)n1CC(O)COc1cccc2ccccc12` (centres undefined): 25.1 µM (active). Regarding `NC1=C([N+](=O)[O-])C(c2ccccc2)C2=C(CCCC2=O)O1` (centres undefined), the Potency entry was “inactive”.

As to `CCN(CC)CCN(C(=O)c1cccc([N+](=O)[O-])c1)c1nc2ccc(OC)cc2s1`, the Potency result is “inactive”.
